Only some compounds are listed: those with a hit (about 3.1% of all), similar ones and a draw of the others.
rTrxR1 inhibitor – blocks rat thioredoxin reductase 1; Potency, µM (highest dose often 114 µM), for inactives: at the highest dose activity change, negative = inhibition, usual class: inhibitors; recombinant rTrxR1, NADPH fluorescence consumption, selenite substrate; O89049; 390,000 compounds, 1% hits; also: % is scaled to controls: 0 for no effect and ±100 for the full control effect; nearly all actives have a fitted effect of over 65% in size
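Rat TrxR1 (90 nM in the dispensed reagent) was pre-reduced with 400 uM NADPH for 5 min at room temperature, then incubated with compound for 15 min. After 400 uM selenite was added, NADPH fluorescence (Ex 340/Em 450 nm) was followed for 8 min.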
Nrf2 inh – blocks Nrf2 signaling. A549 ARE-Fluc reporter, luciferase luminescence, 18-24 h. Potency, µM (titrated, usually from 46 µM), for inactives: top-dose activity change, negative = inhibition, actives largely listed as inhibitors. 360,000 compounds, 2.1% hits; also: % is scaled to controls: 0 for no effect and ±100 for the full control effect; nearly all actives have a fitted effect of over 60% in size
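Concentration-response testing used A549 ARE_Fluc cells at 5000 cells/well. Following an 18-24 h compound incubation, viability was read by fluorescence (Ex 405/Em 525) and luciferase output by luminescence.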
mIDH1 inhibitor – human IDH1 R132H inhibition. IDH1-R132H enzyme, NADPH consumption, diaphorase/resazurin fluorescence. Potency, µM (doses to about 76.6 µM), for inactives: at the top dose activity change, negative = inhibition, usual class: inhibitors. 390,000 compounds, 0.093% hits; also: % is scaled to controls: 0 for no effect and ±100 for the full control effect; nearly all actives have a fitted effect of over 65% in size
Target sequence (O75874 whole entry R132H, stated change not applied): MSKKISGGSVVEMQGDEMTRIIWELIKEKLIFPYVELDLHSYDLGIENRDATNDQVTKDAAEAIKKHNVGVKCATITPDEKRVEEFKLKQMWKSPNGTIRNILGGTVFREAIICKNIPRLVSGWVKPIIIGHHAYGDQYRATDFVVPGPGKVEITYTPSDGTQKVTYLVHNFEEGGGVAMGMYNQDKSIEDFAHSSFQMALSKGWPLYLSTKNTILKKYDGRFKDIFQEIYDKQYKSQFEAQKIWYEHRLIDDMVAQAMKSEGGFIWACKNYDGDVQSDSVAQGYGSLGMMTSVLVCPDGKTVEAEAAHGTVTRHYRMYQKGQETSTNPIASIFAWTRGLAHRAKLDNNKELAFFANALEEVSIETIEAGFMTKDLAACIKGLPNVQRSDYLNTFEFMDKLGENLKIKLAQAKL
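IDH1-R132H (0.5 ug/mL) preincubated 30 min with compound, then NADPH (0.016 mM) and alpha-KG (2 mM) added; 80 min at RT, pH 7.5. Remaining NADPH coupled via diaphorase/resazurin to fluorescence (540/590 nm); concentration-response curves normalized to no-enzyme control.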
Mito fusion yeast – mitochondrial division inhibition or fusion activation; S. cerevisiae fusion-defective mutant growth rescue, CellTiterGlo 48 h; Potency, µM (top dose mostly 46.1 µM), for inactives: at the top dose growth rescue (activation), usual class: activators; 320,000 compounds, 0.23% hits; AID 485298; also: % of control where 0% means no effect; nearly all actives have a fitted effect of over 45% in size
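Luminescent cell viability in 1536-well qHTS format served as the measure of rescued growth in ts fusion-mutant S. cerevisiae cultured on non-fermentable YPEG for 48 hours at 37C.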
TrxR1 substrate – substrates of rat thioredoxin reductase 1; O89049; purified TrxR1 substrate turnover, NADPH consumption readout; Potency, µM (top dose mostly 114 µM), without a hit: at the highest dose activity change, negative = substrate turnover; 390,000 compounds, 0.01% hits; also: % is scaled to controls: 0 for no effect and ±100 for the full control effect; nearly all actives have a fitted effect of over 50% in size
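Rat TrxR1, dispensed at 90 nM, was prereduced with 400 uM NADPH (final) for 5 min at ~22 deg C, then incubated with compound 15 min before 400 uM selenite. A first-read NADPH fluorescence drop versus no-compound background flagged substrates.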
A549 tox-1 – counter-screen for Nrf2 inhibitors: cytotoxicity in A549 cells; A549 ARE-Fluc cells, CellTiter-Fluor viability, 18-24 h; Potency, µM (doses to about 46 µM), without a hit: at the top dose activity change, negative = cytotoxicity, actives largely listed as inhibitors; 390,000 compounds, 0.16% hits; AID 504648; also: % is scaled to controls: 0 for no effect and ±100 for the full control effect
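A549 ARE_Fluc cells in 5% FBS OPTI-MEM were exposed to compounds in concentration-response for 18-24 h at 37 deg C. Viability was read by CellTiter-Fluor fluorescence (Ex 405/Em 525) after 30 min, before the luciferase read.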
FLuc enzyme inh – firefly luciferase inhibition, Nrf2 hit validation; 1,400 compounds, 4% hits; purified firefly luciferase, luminescence inhibition; shares compounds with Nrf2 inh; Potency, µM (top dose mostly 57.5 µM), for the others: at the top dose activity change, negative = inhibition, actives largely listed as inhibitors; also: % is scaled to controls: 0 for no effect and ±100 for the full control effect; nearly all actives have a fitted effect of over 65% in size
A549 tox-2 – A549 cytotoxicity, Nrf2 inhibitor counterscreen; shares compounds with Nrf2 inh; A549 ARE-Fluc cells, cytotoxicity counterscreen; Potency, µM (highest dose often 46.1 µM), for inactives: at the highest dose activity change, negative = cytotoxicity, actives largely listed as inhibitors; 1,400 compounds, 2% hits; AID 720523;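 also: cells exposed to compounds for 18 to 24 hours; % is scaled to controls: 0 for no effect and ±100 for the full control effect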
ARE-Fluc inh – confirmation of Nrf2 inhibitors in A549 ARE reporter cells. shares compounds with Nrf2 inh. A549 ARE-firefly luciferase reporter, luminescence. Potency, µM (top dose mostly 46.1 µM), without a hit: at the highest dose activity change, negative = inhibition, hits mostly inhibitors. 1,400 compounds, 74% hits. AID 720524; also: % is scaled to controls: 0 for no effect and ±100 for the full control effect; nearly all actives have a fitted effect of over 65% in size
The depositor's hits bear a star; ? = inconclusive; nt = no result given; [ ] = another dose, or the depositor's remark. Calls follow the shape of the dose curve; as a rule, active = well fitted curve in the direction sought with a large enough effect; inconclusive = small, poorly fitted or top-dose-only effect, or another doubt; inactive = no such curve, though single readings can be large; an effect the other way counts as inactive or inconclusive. Potency is read from the fitted curve at half-maximal effect.

SMILES	rTrxR1 inhibitor	Nrf2 inh	mIDH1 inhibitor	Mito fusion yeast	TrxR1 substrate	A549 tox-1	FLuc enzyme inh	A549 tox-2	ARE-Fluc inh
CCN(C(=O)c1ccc(C(C)(C)C)cc1)c1nnc(Cn2nnc3ccccc32)s1	18%[57.1 µM]	5.8µM*	-4%	18%	-11%	?	1%	-15%	6.5µM*
CCCc1sc(N/N=C/c2ccccn2)nc1-c1ccc(Br)cc1	15%[57.1 µM]	2.9µM*	6%	-8%	2%[57.1 µM]	?	-29%	-29%	5.8µM*
COc1ccccc1Oc1ccc2c(c1)C(=O)N(c1cccc(O)c1)C2=O	-15%[57.1 µM]	-9%	3%	1%	-4%[57.1 µM]	-11%	nt	nt	nt
N#Cc1cccc(NC(=O)CNc2cccc(S(=O)(=O)N3CCCC3)c2)c1	44%[57.1 µM]	7.3µM*	6%	-5%	25%[57.1 µM]	?	2%	-7%	?
O=c1c2[nH]c3ccc(F)cc3c2nc2n1CCCS2	18%	2%	-3%	-2%	3%	1%	nt	nt	nt
COc1cc(F)cc(F)c1[S+](=O)([O-])N1CCN([S+](=O)([O-])c2ccc3c(c2)OCCO3)CC1	nt	8%	nt	nt	nt	-5%	nt	nt	nt
CC(C)CCCCCCCCCCCCC(=O)NCC(=O)NC1C(O)C(O)C(Nc2ncnc3nc[nH]c23)OC1C(O)CO (stereo unspecified)	-12%[11.4 µM]	0.058µM*	-3%	nt	9%[57.1 µM]	0.73µM*	0%	?	0.013µM*
CCCCCCCCCCCCCCCC[n+]1ccc(/C=C/c2c[nH]c3ccccc23)cc1	-12%	nt	nt	nt	4%	nt	?	?	7.3µM*
COc1ccc(Cl)cc1NC(=O)c1cc2c(=O)n3ccccc3nc2s1	5%	1.6µM*	nt	nt	188%	-25%	-8%	?	23µM*
CC(=O)n1cc(Nc2ccc([N+](=O)[O-])cc2)c2ccccc21	22%	10%	4%	2%	8%	-2%	nt	nt	nt
Cc1ccc(NC(=S)N=Nc2c(O)[nH]c3ccccc23)cc1	10%	-20%	-2%	-18%	6%[57.1 µM]	-11%	nt	nt	nt
COc1cc(OC)c(/C=C/c2ccccn2)c(OC)c1	1%	nt	nt	nt	-5%	nt	3%	-22%	6.5µM*
Cc1ccc2c(c1)S/C(=C/c1ccc[n+](C)c1)N2CCO	-66%[57.1 µM]	2.6µM*	0%	0%	-12%	-16%	0%	-17%	6.5µM*
COC(=O)c1ccccc1NC(=O)c1cc(CN2CCOCC2)on1	16%[57.1 µM]	19%	0%	nt	1%[57.1 µM]	-1%	nt	nt	nt
O=C(CN1C(=O)CCc2cc(S(=O)(=O)N3CCOCC3)ccc21)NCc1ccccc1Cl	15%[57.1 µM]	nt	-28%	nt	7%[57.1 µM]	0%	nt	nt	nt
Clc1ccc(N2CCN(Cc3ccc(Br)o3)CC2)cc1	33%	0%	18%	1%	8%	1%	nt	nt	nt
Cc1ccc(-c2n[nH]c(=S)n2Cc2ccccc2)cc1	-35%[57.1 µM]	?	5%	12%	10%[57.1 µM]	-8%	nt	nt	nt
COc1ccc(C(=O)Oc2cc(N)n(S(=O)(=O)c3ccc(C)cc3)n2)cc1	23%[57.1 µM]	7.3µM*	-3%	-1%	-14%	3%	3%	-9%	2.1µM*
CCN(CC)S(=O)(=O)c1ccc2oc(C(=O)Nc3ccc(OC)cc3OC)c(C)c2c1	-20%[57.1 µM]	3.7µM*	1%	3%	6%[57.1 µM]	-5%	-1%	5%	15µM*
Brc1cc(Br)c[n+](CCc2ccccc2)c1	5%	nt	nt	nt	3%	nt	nt	nt	nt
Cc1ccccc1-c1nnc2c3ccccc3c(C)nn12	11%	26%	-3%	12%	5%	-4%	nt	nt	nt
COc1cc(CN(C)c2ncnc3sccc23)ccc1OC(F)F	-10%[57.1 µM]	9.2µM*	12%	1%	4%[57.1 µM]	-16%	-4%	1%	8.2µM*
CSCc1nnc(NC(=O)c2ccc(S(=O)(=O)N(CC(C)C)CC(C)C)cc2)o1	nt	nt	nt	-2%	nt	nt	nt	nt	nt
O=S(=O)(c1ccccc1Br)N(Cc1ccccc1)Cc1ccco1	-12%	-25%	nt	nt	-9%	-1%	nt	nt	nt
Cc1ccc2[nH]c(=O)c(CN(Cc3ccccc3)Cc3nnnn3Cc3ccco3)cc2c1	-28%	-6%	nt	nt	-3%[0.0914 µM]	-9%	nt	nt	nt
O[C@@H]1[C@@H](O)C=C2CCN3Cc4cc5c(cc4[C@H]1C23)OCO5 (stereo partly specified)	?	6.5µM*	-7%	-39%	3%	?	1%	?	7.3µM*
Cc1c(P(=S)(c2ccccc2)c2ccccc2)c2ccccc2n1Cc1ccccc1	nt	7%	nt	nt	nt	-3%	nt	nt	nt
CCc1cc[n+](CC(=O)c2ccc(F)cc2)cc1C(=O)O	4%	nt	nt	nt	5%	nt	nt	nt	nt
CC(C(=O)c1ccccc1)[n+]1cccc(Cl)c1 (stereo unspecified)	-10%	nt	nt	nt	11%[0.0914 µM]	nt	nt	nt	nt
Cc1cc2ccccc2n1CCNC(=O)c1ccccc1F	4%	9%	0%	nt	-7%	13%	nt	nt	nt

Screening results: PubChem BioAssay, National Center for Advancing Translational Sciences (NCATS)
